The results in this text go back to paper PMC4336329 (PLoS ONE, 2015).

About 14,000 (4.5%) of roughly 310,000 compounds showed an effect of 50% or more. The effect is printed as a negative number. This excerpt belongs to a sample that is enriched for strong results.
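Further: peak tail current of the secondary pulse compared with the same well before compound.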

Chain of human ether-à-go-go-related gene (hERG) potassium channel (Q12809 whole entry, looked up): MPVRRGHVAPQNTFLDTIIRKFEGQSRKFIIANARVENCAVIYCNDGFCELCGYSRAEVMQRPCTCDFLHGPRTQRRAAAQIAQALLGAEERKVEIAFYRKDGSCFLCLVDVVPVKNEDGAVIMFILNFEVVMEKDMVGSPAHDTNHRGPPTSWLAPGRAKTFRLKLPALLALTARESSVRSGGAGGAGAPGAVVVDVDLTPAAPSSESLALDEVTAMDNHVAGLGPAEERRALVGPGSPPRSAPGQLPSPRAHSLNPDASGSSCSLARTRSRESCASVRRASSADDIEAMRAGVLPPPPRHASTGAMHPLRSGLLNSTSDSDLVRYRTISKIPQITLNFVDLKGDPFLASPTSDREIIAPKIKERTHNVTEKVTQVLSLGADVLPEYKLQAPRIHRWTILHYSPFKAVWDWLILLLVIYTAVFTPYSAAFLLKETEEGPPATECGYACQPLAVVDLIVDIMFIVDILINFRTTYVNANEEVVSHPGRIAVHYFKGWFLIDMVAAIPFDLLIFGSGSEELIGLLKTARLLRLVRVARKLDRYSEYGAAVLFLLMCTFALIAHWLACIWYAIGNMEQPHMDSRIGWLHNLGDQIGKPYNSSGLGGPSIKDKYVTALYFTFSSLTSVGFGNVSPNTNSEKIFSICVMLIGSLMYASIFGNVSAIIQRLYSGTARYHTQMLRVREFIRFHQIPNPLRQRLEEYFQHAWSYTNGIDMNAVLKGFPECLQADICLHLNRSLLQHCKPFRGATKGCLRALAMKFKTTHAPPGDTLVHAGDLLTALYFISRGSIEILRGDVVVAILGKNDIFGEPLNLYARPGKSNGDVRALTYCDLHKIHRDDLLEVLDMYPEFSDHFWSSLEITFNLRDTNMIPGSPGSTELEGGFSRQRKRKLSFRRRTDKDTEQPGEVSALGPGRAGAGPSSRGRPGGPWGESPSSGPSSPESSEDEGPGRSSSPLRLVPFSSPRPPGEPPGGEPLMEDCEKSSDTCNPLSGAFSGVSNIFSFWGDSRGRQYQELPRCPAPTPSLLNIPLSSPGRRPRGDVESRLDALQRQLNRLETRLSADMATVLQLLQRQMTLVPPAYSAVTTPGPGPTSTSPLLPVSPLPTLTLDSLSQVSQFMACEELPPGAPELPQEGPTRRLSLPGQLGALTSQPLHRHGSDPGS

The test has as its target human ether-à-go-go-related gene (hERG) potassium channel (human, UniProt Q12809). Nature of the test: primary screen, population patch clamp on CHO cells stably expressing hERG; higher = less effect of the substance.
Consider `COc1ccc(Cl)cc1NS(=O)(=O)c1cccc(C(=O)NCC(c2ccco2)N(C)C)c1` (stereo not shown), for which the “hERG current change (%, negative = inhibition) at 10uM” value is recorded as -2.01%.

Turning to `COc1cc(C2C(C(=O)c3cccs3)=C(O)C(=O)N2CCN2CCOCC2)cc(OC)c1OC` (stereo not shown), the “hERG current change (%, negative = inhibition) at 10uM” value worked out at 14.3%.

For `O=C(CN1CCC(n2nnc3cc(C(F)(F)F)ccc32)CC1)NCc1cccs1`, the “hERG current change (%, negative = inhibition) at 10uM” value is listed as -74.5%.

Regarding `C=CCn1cnc2c(oc3ccccc32)c1=O`, the “hERG current change (%, negative = inhibition) at 10uM” value worked out at 4.04%.

On to `CCc1nc(Nc2ccccc2)c2nnn(Cc3ccccc3)c2n1`, for which the “hERG current change (%, negative = inhibition) at 10uM” value is 8.23%.

As for `CC(C)(C)CN1CCN(Cc2cccnc2)CC1CCO` (stereo not shown), the “hERG current change (%, negative = inhibition) at 10uM” value was 13.6%.

Regarding `CCOC(=O)N1CCN(C(=O)c2ccc(Oc3ccc([N+](=O)[O-])cc3)cc2)CC1`, the “hERG current change (%, negative = inhibition) at 10uM” value is given as -68.3%.

As to `CCOCCCNC(=O)c1cccc(OC2CCN(S(C)(=O)=O)CC2)c1`, the “hERG current change (%, negative = inhibition) at 10uM” value is 12.6%.

For `CN1CCN(C(=O)/C(=C/c2cn(S(=O)(=O)N(C)C)c3ccccc23)NC(=O)c2ccccc2)CC1`, the “hERG current change (%, negative = inhibition) at 10uM” value is on record as 0.665%.

As to `O=[N+]([O-])c1ccc(CN2CCN(c3nc4ccccc4s3)CC2)cc1`, the “hERG current change (%, negative = inhibition) at 10uM” value is on record as -1.07%.

For the molecule `NC(=O)c1ccc(NC(=O)CN2CCN(C(=O)c3ccco3)CC2)cc1`, the “hERG current change (%, negative = inhibition) at 10uM” value was -3.09%.

Turning to `CCOc1ccc(NC(=O)CN2CCc3ccccc3C2)cc1`, the “hERG current change (%, negative = inhibition) at 10uM” value is on record as -6.01%.

Turning to `CN(CC(=O)Nc1ccc(C#N)cc1)CC(=O)Nc1ccc(N2CCOCC2)cc1`, the “hERG current change (%, negative = inhibition) at 10uM” value is recorded as -56.3%.

As to `COC(=O)[C@]1(CC(C)C)N[C@H](c2ccc(-c3ccc(F)cc3)cc2)[C@@H]2C(=O)N(C)C(=O)[C@@H]21.O=C(O)C(F)(F)F`, the “hERG current change (%, negative = inhibition) at 10uM” value is given as -15.7%.

With `CC(C)c1ccc(N(CC(=O)NCC2CCCO2)C(=O)Cn2nnc(-c3cccs3)n2)cc1` (stereo not shown), the “hERG current change (%, negative = inhibition) at 10uM” value is reported as -42.5%.

On to `CC[n+]1c(/C=C2\C=C(C)CC(C)C2)sc2ccccc21.[I-]` (stereo not shown), for which the “hERG current change (%, negative = inhibition) at 10uM” value is on record as 6.92%.

In the case of `CC(=O)Nc1ccc(-c2csc(NNC(=O)c3ccccc3)n2)cc1`, the “hERG current change (%, negative = inhibition) at 10uM” value is 24.7%.

In the case of `COc1ccc2nc(Nc3nc4cc5c(cc4s3)OCO5)sc2c1`, the “hERG current change (%, negative = inhibition) at 10uM” value was 6.67%.

For the molecule `COc1ccc(N2C(=O)CCC(C(=O)N3CCN(c4ccccn4)CC3)C2c2ccc(F)cc2)cc1` (stereo not shown), the “hERG current change (%, negative = inhibition) at 10uM” value is -48.2%.

As for `O=C(NCC(c1ccco1)N1CCCCC1)c1ccc(NS(=O)(=O)c2ccc(F)cc2)cc1` (stereo not shown), the “hERG current change (%, negative = inhibition) at 10uM” value is reported as -13%.

Turning to `O=C(NCCN1CCOCC1)c1ccccc1N1C(=O)[C@@H]2Cc3c([nH]c4ccccc34)C(c3ccc(F)cc3)N2C1=O` (stereo partly shown), the “hERG current change (%, negative = inhibition) at 10uM” value is -47.2%.

Consider `CCCCNC(=O)CS(=O)Cc1nc(-c2ccc(C)cc2)oc1C` (stereo not shown), for which the “hERG current change (%, negative = inhibition) at 10uM” value was found to be -17.5%.

Turning to `CCn1c(CNC(=O)c2cccs2)nnc1SCC(=O)Nc1ccc(Cl)cc1`, the “hERG current change (%, negative = inhibition) at 10uM” value is recorded as -57.5%.

For the molecule `Cc1ccc(S(=O)(=O)NCc2ccccc2)cc1C(=O)NC1CCCCC1`, the “hERG current change (%, negative = inhibition) at 10uM” value is 15.9%.

In the case of `Cc1nn(Cc2ccccc2Cl)c(Cl)c1C(=O)O`, the “hERG current change (%, negative = inhibition) at 10uM” value was 8.83%.

As to `COc1cccc(N2CCN(C(=O)CC(NC(=O)c3ccccc3)c3ccccc3)CC2)c1` (stereo not shown), the “hERG current change (%, negative = inhibition) at 10uM” value is recorded as -65%.

On to `COc1cc(-c2csc(N3CCOCC3)n2)cc(OC)c1OC`, for which the “hERG current change (%, negative = inhibition) at 10uM” value came to 13.3%.

For the molecule `CC1CCC2(CC1)NC(=O)N(Cc1cccc(C(F)(F)F)c1)C2=O` (stereo not shown), the “hERG current change (%, negative = inhibition) at 10uM” value is 12.9%.

As for `CC(=O)Nc1ccc(C(=O)NCCN2CCOCC2)cc1`, the “hERG current change (%, negative = inhibition) at 10uM” value is 15.8%.

Consider `Cc1ccc2c(c1)N(C)/C(=C/c1cccc[n+]1C)S2.[I-]`, for which the “hERG current change (%, negative = inhibition) at 10uM” value is -47.5%.

Turning to `O=C(NNC(=O)C1[C@H]2CCCC[C@@H]12)Nc1cccc2ccccc12` (stereo partly shown), the “hERG current change (%, negative = inhibition) at 10uM” value is reported as -6.11%.

`COc1cccc(C2=CC(c3ccc(C)cc3)n3ncnc3N2)c1` (stereo not shown): the “hERG current change (%, negative = inhibition) at 10uM” value was -52.4%.

On to `CCOC(=O)c1nnn(CC(=O)Nc2cccc(Cl)c2C)c1C(=O)OCC`, for which the “hERG current change (%, negative = inhibition) at 10uM” value is 4.51%.

Turning to `O=C(Nc1ccccc1)c1cc2ccccc2o1`, the “hERG current change (%, negative = inhibition) at 10uM” value was determined as -7.55%.

As for `CC(C)Cn1c(N)c(C(=O)COC(=O)c2ccccc2F)c(=O)n(C)c1=O`, the “hERG current change (%, negative = inhibition) at 10uM” value is on record as -14.7%.

`CC(C)Nc1nc(NC(C)(C)C)nc(Oc2ccc(=O)n(C)n2)n1`: the “hERG current change (%, negative = inhibition) at 10uM” value was -15.3%.

Turning to `CN(CC(=O)Nc1ccc(N2CCOCC2)cc1)C(=O)c1cc(F)c(F)cc1Cl`, the “hERG current change (%, negative = inhibition) at 10uM” value stood at -38.3%.

Regarding `C=CCn1c(Cc2csc(N)n2)nnc1SCC(=O)OCC`, the “hERG current change (%, negative = inhibition) at 10uM” value is recorded as -0.614%.

On to `CN1CCN(C(=O)CN(Cc2ccccc2)S(C)(=O)=O)CC1`, for which the “hERG current change (%, negative = inhibition) at 10uM” value is on record as 25.7%.

Take `CC(=O)NC(C)c1nc2ccccc2n1C(C)C` (stereo not shown): the “hERG current change (%, negative = inhibition) at 10uM” value is listed as -10.2%.

`OCCNCCCOc1cc(Cl)ccc1Cl`: the “hERG current change (%, negative = inhibition) at 10uM” value came to -14.4%.

As to `O=C(CSc1ccccc1)NC(=O)NCc1ccccc1`, the “hERG current change (%, negative = inhibition) at 10uM” value is 5.87%.

Regarding `O=S(=O)(Nc1cc(F)ccc1F)c1cccc2nsnc12`, the “hERG current change (%, negative = inhibition) at 10uM” value was 11.6%.

Turning to `CC(C)(C)c1ccc(/C([O-])=C(/C(=S)NCc2ccco2)[n+]2ccccc2)cc1`, the “hERG current change (%, negative = inhibition) at 10uM” value came to 6.63%.

With `Cc1ccc(S(=O)(=O)N2CCN(S(=O)(=O)N3CCOCC3)CC2)cc1`, the “hERG current change (%, negative = inhibition) at 10uM” value was 13.4%.

Consider `COC(=O)c1ccc(C(=O)OC)c(NC(=O)CN(c2ccc3c(c2)OCO3)S(C)(=O)=O)c1`, for which the “hERG current change (%, negative = inhibition) at 10uM” value turned out to be -21.1%.

Consider `O=C(CN1CCN(c2ccc(O)cc2)CC1)Nc1ccc(SC(F)F)cc1`, for which the “hERG current change (%, negative = inhibition) at 10uM” value is listed as -74.7%.

Turning to `CCCCOCCCNC(=O)c1c(-c2ccccc2)noc1C`, the “hERG current change (%, negative = inhibition) at 10uM” value was found to be 3.4%.

Turning to `Cc1cccc2sc(N(CCCN(C)C)C(=O)c3ccc(C(=O)c4ccccc4)cc3)nc12`, the “hERG current change (%, negative = inhibition) at 10uM” value is given as -53.2%.

For `CCC(NC(=S)NCc1ccc(F)cc1)c1ccc(C)cc1` (stereo not shown), the “hERG current change (%, negative = inhibition) at 10uM” value amounted to 13.7%.

Regarding `Cc1c(Cl)cccc1NC(=O)c1cc(-c2ccco2)on1`, the “hERG current change (%, negative = inhibition) at 10uM” value worked out at -0.802%.

For `COc1ccccc1NC(=O)CSc1nnc(-c2ccoc2C)n1CCc1ccccc1`, the “hERG current change (%, negative = inhibition) at 10uM” value is -64.8%.

`O=C1C2CCCCC2C(=O)N1c1ccc(NC2CCN(Cc3ccccc3)CC2)c([N+](=O)[O-])c1` (stereo not shown): the “hERG current change (%, negative = inhibition) at 10uM” value is -42.1%.

As for `COc1cccc(C2c3[nH]c4ccccc4c3C[C@H]3C(=O)N(c4ccccc4C(=O)NCCCN4CCOCC4)C(=O)N23)c1` (stereo partly shown), the “hERG current change (%, negative = inhibition) at 10uM” value is on record as -19.9%.

As for `CC1(C)OC2CC3C4CC(F)C5=CC(=O)C=CC5(C)C4(F)C(O)CC3(C)C2(C(=O)CO)O1` (stereo not shown), the “hERG current change (%, negative = inhibition) at 10uM” value is -7.01%.
